Where “and” joins values, the source holds several entries; their conditions need not be identical. Identical values can stand only once. Screen size: about 5,500 compounds; about 2,000 (36%) were called active. Not shown: some 18% with an inconclusive outcome. No stated cut-off is given here; in the data, active means normalized growth mostly below about 0.91 (no sharp cut-off); inconclusive means no clear call, values can overlap the other calls; inactive means mostly above about 0.92. The list shows a part of the results.
Assay: chemical genetic growth profiling, strain panel (AID 1159580);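 further: tested at 20 µM; growth read once vehicle control cultures reached saturation at 30 °C; 1 = growth at the plate median or of vehicle wells; lower values mean less growth of the strain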
Conditions: S. cerevisiae deletion strains, growth OD

Measured: normalized growth

Clc1ccccc1C(c1ccccc1)(c1ccccc1)n1ccnc1
active: locus YAL013W, strain DEP1, active compounds read low 0.0556 and 0.0854 | locus YAL021C, strain ccr4, active compounds read low 0.0659 | locus YAL026C, strain drs2, active compounds read low 0.0665 | locus YAL030W, strain snc1, active compounds read low 0.0563 | locus YAL040C, strain CLN3, active compounds read low 0.613 | locus YBL061C, strain skt5, active compounds read low 0.0604 | locus YBR009C, strain hhf1, active compounds read low 0.0704 | locus YBR021W, strain FUR4, active compounds read low 0.0896 | locus YBR023C, strain chs3, active compounds read low 0.0661 | locus YBR171W, strain sec66, active compounds read low 0.0777 | locus YBR229C, strain ROT2, active compounds read low 0.0472 | locus YBR231C, strain swc5, active compounds read low 0.0624 | locus YBR279W, strain paf1, active compounds read low 0.0598 | locus YCL011C, strain gbp2, active compounds read low 0.0573 | locus YCL016C, strain dcc1, active compounds read low 0.066 | locus YCL029C, strain bik1, active compounds read low 0.0623 | locus YCL061C, strain MRC1, active compounds read low 0.0642 | locus YCL069W, strain vba3, active compounds read low 0.0627 | locus YCR088W, strain abp1, active compounds read low 0.0657 | locus YDL005C, strain med2, active compounds read low 0.0759 | locus YDL035C, strain GPR1, active compounds read low 0.0497 | locus YDL040C, strain nat1, active compounds read low 0.058 | locus YDL074C, strain BRE1, active compounds read low 0.0785 | locus YDL101C, strain DUN1, active compounds read low 0.0582 | locus YDL134C, strain PPH21, active compounds read low 0.0506 | locus YDL185W, strain tfp1, active compounds read low 0.0604 | locus YDL192W, strain arf1, active compounds read low 0.0622 | locus YDR001C, strain nth1, active compounds read low 0.0587 | locus YDR069C, strain doa4, active compounds read low 0.0629 | locus YDR101C, strain arx1, active compounds read low 0.0588 | locus YDR137W, strain rgp1, active compounds read low 0.103 | locus YDR150W, strain NUM1, active compounds read low 0.0555 | locus YDR159W, strain sac3, active compounds read low 0.0888 | locus YDR162C, strain NBP2, active compounds read low 0.0501 | locus YDR195W, strain ref2 0.125 | locus YDR297W, strain sur2, active compounds read low 0.0578 | locus YDR318W, strain mcm21, active compounds read low 0.0626 | locus YDR334W, strain swr1, active compounds read low 0.0633 | locus YDR335W, strain msn5, active compounds read low 0.0619 | locus YDR388W, active compounds read low 0.0576 | locus YDR392W, strain spt3, active compounds read low 0.0716 | locus YDR502C, strain sam2, active compounds read low 0.0632 | locus YEL003W, strain gim4, active compounds read low 0.0556 | locus YEL037C, strain rad23, active compounds read low 0.0574 | locus YEL061C, strain CIN8 (second series), active compounds read low 0.0638 | locus YEL061C, strain CIN8, active compounds read low 0.0506 | locus YER002W, strain NOP16, active compounds read low 0.0949 | locus YER015W, strain faa2, active compounds read low 0.0658 | locus YER016W, strain bim1, active compounds read low 0.0637 | locus YER110C, active compounds read low 0.0769 | locus YER111C, strain swi4, active compounds read low 0.0727 | locus YER155C, strain BEM2 (second series), active compounds read low 0.0917 | locus YER155C, strain BEM2, active compounds read low 0.0644 | locus YER167W, strain BCK2, active compounds read low 0.0514 | locus YFR010W, strain ubp6, active compounds read low 0.0718 | locus YGL078C, strain dbp3, active compounds read low 0.0828 | locus YGL086W, strain mad1, active compounds read low 0.0584 | locus YGL167C, strain pmr1, active compounds read low 0.0741 | locus YGL173C, strain kem1, active compounds read low 0.07 | locus YGL227W, strain vid30, active compounds read low 0.0633 | locus YGL240W, strain doc1, active compounds read low 0.0729 | locus YGL248W, strain PDE1, active compounds read low 0.0484 | locus YGL253W, strain hxk2, active compounds read low 0.0556 | locus YGR078C, strain PAC10, active compounds read low 0.0496 | locus YGR135W, strain pre9, active compounds read low 0.0631 | locus YGR252W, strain gcn5, active compounds read low 0.165 | locus YHR013C, strain ard1, active compounds read low 0.105 | locus YHR027C, strain rpn1, active compounds read low 0.0633 | locus YHR030C, strain SLT2, active compounds read low 0.0505 and 0.1 | locus YHR079C, strain IRE1 (second series), active compounds read low 0.0577 | locus YHR079C, strain IRE1, active compounds read low 0.135 | locus YHR094C, strain hxt1, active compounds read low 0.059 | locus YHR129C, strain ARP1, active compounds read low 0.0557 | locus YHR142W, strain chs7, active compounds read low 0.0738 | locus YHR200W, strain rpn10, active compounds read low 0.0614 | locus YIL066C, strain RNR3, active compounds read low 0.0483 | locus YIL073C, strain SPO22, active compounds read low 0.112 | locus YIL125W, strain kgd1, active compounds read low 0.0895 | locus YIR030C, strain dcg1, active compounds read low 0.0606 | locus YJL092W, strain hpr5, active compounds read low 0.0611 | locus YJL095W, strain BCK1 (second series), active compounds read low 0.059 | locus YJL095W, strain BCK1, active compounds read low 0.0611 and 0.105 | locus YJL115W, strain asf1, active compounds read low 0.0739 | locus YJL129C, strain trk1, active compounds read low 0.0834 | locus YJL134W, strain LCB3, active compounds read low 0.0474 | locus YJL154C, strain vps35, active compounds read low 0.0614 | locus YJL164C, strain tpk1, active compounds read low 0.0678 | locus YJL166W, strain qcr8, active compounds read low 0.064 | locus YJL168C, strain set2, active compounds read low 0.0596 | locus YJL187C, strain SWE1 (second series), active compounds read low 0.0488 | locus YJR043C, strain POL32, active compounds read low 0.0648
